Legend:
Assay in all cases: PBM binding z-score (relative to random genomic background probes); higher = stronger binding; sequences stand for … in GC…GCGATTGACAGCGTAGAATGAAGG
[1] = tested on: RARb homodimer (NR concentration 270 nM)
Summary of the method: (§1)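 Custom Agilent 4×180K protein-binding microarrays carried double-stranded probes, each with a 34-nt variable region. These regions held direct-repeat seeds, single-nucleotide variants, half-site ablations and random human genomic background sequences. Ligand-free nuclear receptor dimers were incubated on the arrays for 1 h, antibodies against each partner (one per run) detected binding, and scanned fluorescence was regression-normalized. Binding z-scores take the random background probes as reference.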

[2] = tested on: RARg:RXRa (NR concentration 270 nM, RXRa partner concentration 90 nM)
Summary of the method: as §1

[3] = tested on: RARg homodimer (NR concentration 270 nM)
Summary of the method: as §1

[4] = tested on: RXRa DBDmut IVT, anti-RXR (DBD mutation: RXRa K156A/R161A, NR concentration 90 nM)
Summary of the method: as §1

[5] = tested on: RXRa homodimer (NR concentration 180 nM)
Summary of the method: as §1

[6] = tested on: THRa:RXRa (NR concentration 90 nM, RXRa partner concentration 90 nM)
Summary of the method: as §1

[7] = tested on: THRa homodimer (NR concentration 90 nM)
Summary of the method: as §1

[8] = tested on: VDR homodimer (NR concentration 270 nM)
Summary of the method: as §1

Sequence	PBM binding z-score [1]	PBM binding z-score [2]	PBM binding z-score [3]	PBM binding z-score [4]	PBM binding z-score [5]	PBM binding z-score [6]	PBM binding z-score [7]	PBM binding z-score [8]
GGAACGAGGGCATACGAGTTGATAGCATGGCGAT	0.493	1.12	1.65	2.41	1.02	2.92	-0.328	2.37
CGTCCAAGGTCAGCAGGTCAGTGAGAGCGACGTG	5.13	6.35	6.67	2.46	5.29	4.01	2.56	1.93
TAAATGAGGTTAAAGATCAGGGAACGTGGCGTCG	1.22	2.58	1.64	1.2	4.01	3.09	0.733	1.12
AATACAGGGTCACTAGGCCAGAGGAGGTACGAAT	3.25	5.14	5.04	2.54	5.66	3.34	1.54	2.73
TCTATTAGTTGATTAGAGCAACCGAAACAGCGGA	-0.716	0.0982	0.245	0.765	0.293	-0.353	-0.739	0.18
CAAACTCGGTCAAGGTCAAAGTCGGTTTGTGCCA	4.47	5.26	5.55	2.48	4.82	4	3.53	4.43
CCTACTGAGCCACGAAAGGTCATTGATTCAGTGA	4.59	4.56	4.22	1.03	5.47	3.41	1.23	2.9
TCTGCTAGGTCAACGATGGTCAGCTTATCTGCTA	3.56	4.14	4.75	1.26	2.49	3.22	0.783	-0.342
ATCTCTAGGTAAAAGTTCAATGAATCCCGAGGAT	3	2.3	2.41	1.29	2.4	1.71	0.132	2.73
AATACAGGTTCATCGTAGGCCAGAGTACGCACAG	1.46	2.54	1.39	4.66	3.17	3.66	0.0172	5.45
TGAATGAGGTTATTAGATCAGGGAACGTTGCAAA	0.387	1.36	0.893	1.46	1.66	2	0.756	0.942
TCTCGGAGGACTCGAAGGTCAGAGCTTTCCAGAG	2.73	1.7	1.24	0.262	1.41	1.65	-0.0603	-0.0798
CATACAGGCTCAGCTAGGCCAGAGTAGGGACGGC	-0.642	-0.268	0.0433	-0.877	-0.366	-0.349	-0.416	-0.751
CGTCAAAGTTTAAGGTAACGTAACAGAAAGCAGC	0.852	0.923	1.7	1.29	0.482	3.1	3.1	-0.0381
AGTCAAAGTTCATCTAGGTTACGTAAGATATGCT	4.3	5.85	6.39	4.52	5.4	3.45	0.553	6.02
TAGCCTAGGTCATGGGCAAGTATACCACGCGAAC	3.17	4.22	4.58	0.0807	3.44	3.34	1.26	0.341
AATACAGGGTCACTAGGCCAGAGCAGGTACGAAT	3.36	5.15	5.08	2.67	5.66	3.31	1.07	2.39
ATCGTAAGGTCGAAGGTGAGTATACCCACCCGAA	1.59	2.97	2.44	1.58	3.4	2.98	1.59	0.909
GCATATAGGTAATACACGGTGAAAGTCCGATTGT	0.0641	0.309	0.397	0.18	0.407	1.23	-0.424	0.0175

Sequence	PBM binding z-score [1]	PBM binding z-score [2]	PBM binding z-score [3]	PBM binding z-score [4]	PBM binding z-score [5]	PBM binding z-score [6]	PBM binding z-score [7]	PBM binding z-score [8]
ACTTACGGGTCAACGAGGTTATAACACGCGTATA	3.71	5.74	5.07	3.22	6.33	4.34	1.32	4.13
CCTACTGGGACATCAGGTCATTGATATCAACGTT	2.48	1.91	1.87	0.77	1.54	3.23	3.41	2.42
GCTATTAGTTGAAATGGCAACCGAATGATTCTCG	-0.503	-0.0997	0.311	0.893	-0.164	-0.279	-0.241	0.0264
ATCCCTAGGTAACCAAGTTCAGTGAATGCCGAAC	1.97	0.484	0.374	0.841	0.841	1.79	1.02	2.77
ATCTCTAGGTAAGCAAGTTCAGTGAATGCCGAAC	1.09	0.455	0.778	0.62	0.3	0.771	0.165	2.32
GCATATAGGTAATACAAGGCGAAAGTCCGATTGT	-0.287	0.107	0.326	0.52	0.182	2.28	-0.176	-0.0927
AGAACGAAGGCACGCTGAGTTGATAGCAGAGTAG	-0.785	-0.198	0.0507	-0.345	0.0315	-0.717	-1.12	-0.212
CCTTGCGGGTCACTCCAGGTTATAGCATCGGAGT	2.74	3.99	3.63	1.43	3.78	4.98	0.573	1.2
ATCGAAAGGTCGAGGTGAGTAAAGAGAAAGGGAA	2.34	4.22	4.38	0.813	4.08	2.63	0.539	0.357
ACAGACAGGTGATGAAGGTAAATCAGGCTATCAT	0.0548	0.28	0.373	-0.384	0.316	0.885	-0.061	-0.34
TCATCTAGGTAAAAGGTGAAAGTCGGTGTGGTAA	2.04	1.82	0.925	1.24	2.84	1.99	0.446	0.293
ACTAGCAGGCCAAGTTTGGGTCACTCGAACAAAG	2.15	2.31	1.59	-0.0795	0.694	2.42	0.889	0.0508
ACAGACTGGTGAGTGAAGGTAACTCAGCTGGACG	-0.42	-0.303	-0.112	-0.514	-0.182	0.0338	-0.517	-0.299
GCGACTGGGGCAAAGAAGGTTACCATAAGGTTGG	1.92	1.19	1.02	-0.00563	0.942	2.77	0.225	0.247
AGAATGAAGTTAAGATCAGGGAAACAGAATACAT	-0.296	0.141	0.297	-0.544	0.166	0.135	-0.599	-0.0314
TCTATTAGTTGATTAGGGTAACCGAAACAGCGGA	0.423	0.525	0.53	1.03	0.666	1.61	0.861	0.517
GGCACGAGGGCAAGTTGATAGCAGAGTTTGATGG	1.6	1.91	2.12	2.06	1.17	1.23	0.0135	1.58
CTCGAAAGGTCGGTTGAGGCGAGTATACGGATAA	1.33	2.36	2.23	0.644	1.72	4.02	-0.501	-0.121
TCATATAGGTAATACAGGTGATAGTCGGCATCTA	0.0336	0.618	0.526	1.57	0.945	0.371	0.0861	-0.0181

Sequence	PBM binding z-score [1]	PBM binding z-score [2]	PBM binding z-score [3]	PBM binding z-score [4]	PBM binding z-score [5]	PBM binding z-score [6]	PBM binding z-score [7]	PBM binding z-score [8]
AATACAGGGTCACTAGGCCAGAGTTGGTACGAAT	3.56	5.2	5.06	2.8	5.94	3.51	1.21	2.58
AGAACGAGGGTACGCTGAGTTGATAGCAGAGTAG	-0.336	0.424	0.303	0.994	0.16	0.2	-0.484	2.14
GGAACGAGGGCATTCGAGTCGATAGCATGGCGAT	0.222	1.01	1.35	3.2	0.622	2.5	-0.885	1.87
GCGACTGGGGCATCAGCAGCTTACCATAACTTAA	-0.217	-0.328	-0.193	0.178	-0.47	-0.225	-0.422	-0.429
ATCGAAAGGTCGACGATGTGAGTATACACCGTTT	2.66	3.8	3.82	1.13	4.27	1.91	-0.483	0.438
TAGCCTACGTCATTGGGCCAGTATAGTACGCATC	-0.397	-0.281	-0.0336	-0.739	-0.232	-0.688	-0.62	-0.718
CCTTACGGGTCACGAGGTAATAGCACGACGAGCG	3.32	5.87	5.34	1.67	6.56	3.52	0.849	0.979
CCTGCTAGGTCATGTTCAGCTAATCTACAGTATG	2.65	3.26	3.95	2.42	2.13	2.51	1.08	0.754
CATACTAGGTCACGAAAGGTCAAAGTCGAATGAC	5.99	7.94	8.68	2.83	8.69	5.16	2.91	4.71
CTGGAAAGGTCGGTTGAGGTGAGTATACGGATAA	2.18	2.53	2.93	1.05	2.18	4.88	1.56	0.437
AGAATGAGGGCACGCTGAGTTGATAGCAGAGTAG	1.3	2.28	2.15	2.2	1.7	2.53	0.735	2.08
CGAACTAGGTCAAAGACAGTGAATCTCCGCACGC	2.53	3.63	3.88	1.57	2.67	2.39	0.814	0.508
AGAATGAGGTTATTAAGATTAGGGAATTGCGGTC	0.809	1.27	0.836	2	1.72	2.05	0.933	1.29
CCTACTGGGCCACGAAAGGTCACTGATTCAGTGA	4.67	4.7	4.98	-0.0819	4.93	3.84	1.03	0.962
GCGACTGGGGCAAGGCAGGTTACCATAAGGTTGG	1.16	0.436	0.635	-1.16	0.144	2.41	0.0224	-0.42
ATCTCTAGGAAACCAAGTTCAGTGAATGCCGAAC	1.32	0.329	0.454	0.614	0.323	0.46	0.191	2.72
TCTTGTAGATCAACAGTAGGTTAAGAAAGATCGA	-0.123	0.314	0.0764	0.88	0.463	0.12	-0.482	-0.281
TGAATCAGGTTAAAGATCAGGGAACGTGGCGTCG	-7.29e-05	0.805	0.611	-0.0911	1.71	1.04	-0.365	-0.0211
CCGAGTATGTTATGGGGCATTCAGGCAACGGTGA	0.485	0.112	0.276	0.833	0.294	0.302	0.125	0.00991

Reference: the supplement of paper PMC6555819
